Assay [1] is described as follows: qHTS for Inhibitors of the Functional Ribonucleoprotein Complex (vRNP) of Lassa (LASV) Arenavirus: LASV Primary Screen - GLuc reporter signal (AID 1347082; calls by dose curve; tested in HEK293 reporter line; further: series mostly up to about 57 µM; nearly all actives have a fitted effect of over 60% in size). (In general: In qHTS, concentration-response curves come from the screen itself.)
A short description of assay [2]: qHTS for Inhibitors of the Functional Ribonucleoprotein Complex (vRNP) of Lymphocytic Choriomeningitis Arenaviruses (LCMV): Viability assay - alamar blue signal for LCMV Primary Screen (AID 1347085; calls by dose curve; tested in HEK293 reporter line; further: series mostly up to about 57 µM; nearly all actives have a fitted effect of over 80% in size).
The nature of assay [3]: Cytotoxicity counterscreen for inhibitors of SARS-CoV-2 cell entry (AID 1645845). Further: series mostly up to about 57 µM; nearly all actives have a fitted effect of over 50% in size. In short, it runs like this:
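After a 15 min room-temperature ATPLite 1step step, luminescence reflected ATP remaining in HEK293-ACE2 cells exposed to compound for 1 h plus 48 h at 37 C, with percent activity set by cell and no-cell controls.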
For orientation: A counterscreen serves to expose hits that act by an unwanted route or on another target.

The target in assay [4] is Nucleoprotein (Lymphocytic choriomeningitis virus (strain Armstrong)) (UniProt P09992). As to the kind of experiment: qHTS for Inhibitors of the Functional Ribonucleoprotein Complex (vRNP) of Lymphocytic Choriomeningitis Arenaviruses (LCMV): LCMV Primary Screen - GLuc reporter signal (AID 1347086). Further: series mostly up to about 57 µM; nearly all actives have a fitted effect of over 70% in size.
Chain of Nucleoprotein (Lymphocytic choriomeningitis virus (strain Armstrong)) (P09992 whole entry, looked up): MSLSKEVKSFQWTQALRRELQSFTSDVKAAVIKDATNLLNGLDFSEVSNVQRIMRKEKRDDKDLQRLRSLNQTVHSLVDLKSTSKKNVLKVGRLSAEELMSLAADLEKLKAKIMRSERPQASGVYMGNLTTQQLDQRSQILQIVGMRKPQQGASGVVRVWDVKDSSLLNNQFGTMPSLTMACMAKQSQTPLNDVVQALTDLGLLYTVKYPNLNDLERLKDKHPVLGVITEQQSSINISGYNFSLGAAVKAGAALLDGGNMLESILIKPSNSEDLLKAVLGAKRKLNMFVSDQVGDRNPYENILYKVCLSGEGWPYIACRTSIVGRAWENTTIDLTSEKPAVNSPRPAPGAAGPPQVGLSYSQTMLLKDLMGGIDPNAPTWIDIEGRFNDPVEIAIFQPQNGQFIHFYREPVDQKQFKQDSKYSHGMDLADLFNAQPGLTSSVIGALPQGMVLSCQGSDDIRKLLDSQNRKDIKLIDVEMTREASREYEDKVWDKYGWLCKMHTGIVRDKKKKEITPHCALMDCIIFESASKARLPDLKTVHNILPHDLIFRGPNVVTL
Assay [5] can be described thus: Inducers of the Endoplasmic Reticulum Stress Response (ERSR) in human glioma: Validation (AID 504836; active means well fitted curve in the direction sought with a large enough effect). The essentials: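 Stably transfected U87-MG human glioma cells carrying a GRP78-based luminescent sensor were seeded at 1000 cells/well, pin-dosed with compounds and incubated 16 h. Luciferase reagent was then added, and end-point luminescence was read after 10 min at room temperature.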

Results filed as inconclusive are left out. Calls of active or inactive are those of the source. Unless noted, the call rests on the fitted dose curve.

`C[C@H](NC(=O)c1sccc1OCc1ccc(Cl)cc1)c1ccccc1`: the Potency entry in assay [1], in assay [2] and in assay [3] was “inactive” in each case.
Regarding `COc1c2ccoc2c(OCC=C(C)C)c2oc(=O)ccc12`, the Potency entry in assay [1] and in assay [4] was “inactive” each time.
With `Nc1ncnc2c1nc(Br)n2C1OC2COP(=O)(O)O[C@@H]2C1O` (stereo partly specified), the call in assay [5] was inactive. Further, the Potency result in assay [1], in assay [2] and in assay [4] was “inactive” in each case.
Turning to `COc1cc(C=CC(=O)O)ccc1O`, the Potency entry in assay [1] and in assay [4] was “inactive” each time.

(Values after PubChem BioAssay (NCATS).)
